Assay results reported in PubChem BioAssay (NCI).
The panel holds about 83,000 compounds, 20% with a hit somewhere; the sample as a whole holds those more often.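 How to read the values: 0–100, growth inhibition (40 = 60% inhibited); 0, no net growth; -100 to 0, cell death (-40 = 40% of starting cells died; -100 = all dead).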 Values without a mark were called inactive. The source made the active and inactive calls. How the source made its calls: active means growth percent below 10; inactive means the rest.

Assays:
Experiment in all cases: NCI-60 one-dose screen, 48 h (100 = growth as untreated, 0 = no growth, -100 = all killed)
Settings in all cases: 10 µM unless noted
[1] = system: SR leukemia
[2] = system: RPMI-8226 leukemia
[3] = system: OVCAR-8 ovarian
[4] = system: OVCAR-5 ovarian
[5] = system: OVCAR-4 ovarian
[6] = system: SK-OV-3 ovarian
[7] = system: IGROV1 ovarian
[8] = system: OVCAR-3 ovarian
[9] = system: HS 578T breast
[10] = system: NCI/ADR-RES ovarian
[11] = system: T-47D breast
[12] = system: BT-549 breast
[13] = system: MDA-MB-435 melanoma
[14] = system: SW-620 colon
[15] = system: MCF7 breast
[16] = system: HCT-116 colon
[17] = system: HCC-2998 colon
[18] = system: KM12 colon

Compound	growth [1]	growth [2]	growth [3]	growth [4]	growth [5]	growth [6]	growth [7]	growth [8]	growth [9]	growth [10]	growth [11]	growth [12]	growth [13]	growth [14]	growth [15]	growth [16]	growth [17]	growth [18]
COc1cc(NS(=O)(=O)c2ccc(-c3cnc(C4CC4)o3)cc2)ccc1F	19.6%	20.2%	28.6%	36.7%	38.6%	47.4%	24.6%	-15.4% (active)	8.89% (active)	15.3%	33.6%	44.6%	-21.3% (active)	18%	12.7%	20.9%	38.4%	20.7%
O=C(/C=C/c1ccco1)Nc1ncc(Cc2cccc(C(F)(F)F)c2)s1	9.93% (active)	12.4%	8.79% (active)	30.3%	4.64% (active)	16.9%	4.48% (active)	-33.3% (active)	0.428% (active)	-4.7% (active)	21.5%	8.55% (active)	-49.6% (active)	18.4%	12.9%	7.05% (active)	12.2%	4.7% (active)
Nc1c(C(=O)Nc2ccncc2)sc2nc3c(cc12)C(O)CCC3 (stereo unspecified)	84.1%	89.3%	98.7%	97.2%	114%	98%	103%	119%	118%	105%	74.3%	113%	101%	99.7%	93.8%	83.4%	96.7%	109%
COCCNC(=O)Nc1ccc2nc(-c3cccs3)c(-c3cccs3)nc2c1	67%	92.1%	93.4%	87.9%	98.2%	98.8%	89%	106%	93.6%	90.1%	58.1%	94.4%	94.1%	89.2%	78.9%	92.7%	101%	95.2%
CC/C(=C(/c1ccc(Cl)cc1)c1ccc(OCCN2CCCCC2)cc1)c1ccc(OC)cc1	-22.2% (active)	-10.5% (active)	65.9%	65.4%	69.3%	94.9%	80.5%	66.4%	85.3%	71.8%	32.3%	78.2%	65.6%	39.1%	15.3%	46.9%	71%	39.1%
COCCn1cc(-c2nc(-c3cc4cccnc4[nH]3)cs2)c2cc(OC)ccc21	2.96% (active)	27.1%	25.3%	26.3%	15.6%	21%	24.5%	27.6%	-4.1% (active)	28.5%	-12.4% (active)	1.78% (active)	52.4%	48.4%	0.765% (active)	30.3%	57.6%	1.17% (active)
CCN(CC)Cc1cc(C=C2C(=O)NC(=S)NC2=O)cc(OC)c1O	109%	110%	113%	104%	122%	111%	112%	114%	103%	110%	114%	110%	105%	107%	97.6%	114%	118%	111%
COC(=O)CC[C@@H]1O[C@@H](c2cccc(C(F)(F)F)c2)[C@@H](O)[C@H]1O	97.1%	109%	110%	97.1%	105%	97.8%	112%	99.4%	93.8%	108%	98.8%	98.9%	102%	100%	96.7%	98.2%	114%	94.1%
CCCCNCCCCCNc1cc(OC)cc2cccnc12	71.1%	76.9%	99.3%	91.4%	60.1%	95.2%	118%	107%	99%	95.9%	79.4%	91%	102%	100%	84.6%	85.9%	95.4%	114%
CCOC(=O)[C@@H]1CSC(CC)=C(C(=O)O)N1	-11.1% (active)	-32% (active)	101%	107%	117%	69.1%	109%	128%	109%	113%	87.3%	101%	109%	105%	108%	94.1%	111%	114%
Nc1cc(C(=O)NC[C@H]2CN(c3ccc(N4CCC(C(=O)O)CC4)cc3)C(=O)O2)ccc1Cl	95.4%	100%	103%	96.1%	107%	113%	103%	114%	107%	103%	98.3%	104%	108%	97.7%	95.3%	105%	107%	100%
COc1ccc2c(c1)CC[C@H](O)/C2=C/c1cc(OC)c(OC)c(OC)c1	-5.45% (active)	34.3%	16.1%	61%	41.1%	13.9%	27.8%	-18.3% (active)	33.3%	6.93% (active)	51.9%	4.02% (active)	-54.4% (active)	21.1%	16%	2.27% (active)	22.1%	10.8%
O=C(O)c1cn(C2CC2)c2cc(N3CCN(C(=O)N(c4ccccc4)c4nc(-c5ccccc5)cs4)CC3)c(F)cc2c1=O	-5.43% (active)	9.25% (active)	12.5%	6.16% (active)	25.4%	-16.2% (active)	7.38% (active)	3.78% (active)	24.5%	2.3% (active)	11.4%	-13% (active)	8.3% (active)	20.7%	6.99% (active)	5.04% (active)	16.5%	5.03% (active)
Cc1cccc(/C=C/c2c(C(=O)/C=C/c3ccccc3)c(C)nc3ccccc23)c1	11.8%	-11.6% (active)	-13.7% (active)	-37.9% (active)	2.06% (active)	33.7%	-27.6% (active)	-50.6% (active)	18.9%	-8.03% (active)	-4.51% (active)	2.21% (active)	-66% (active)	-14% (active)	3.87% (active)	-56.3% (active)	-84.5% (active)	-52.7% (active)
OCCn1cc(-c2nc(-c3c[nH]c4ncccc34)cs2)c2cc(F)ccc21	22%	53.6%	80.2%	84.3%	52.4%	70.1%	44.7%	81%	70.9%	82.6%	35.2%	68.7%	5.03% (active)	57.9%	48.1%	62.4%	65.3%	28.4%
Nc1nc2ccc(-c3nc4ccc5[nH]ncc5c4c4c3CCCC4)cc2s1	95.9%	115%	100%	105%	107%	94.4%	102%	110%	99.7%	103%	110%	106%	111%	106%	97.7%	91.8%	107%	101%
C=C(C)[C@@H]1CC[C@]2(CO)CC[C@]3(C)[C@H](CC[C@@H]4[C@@]5(C)CC[C@H](NCO)C(C)(C)[C@@H]5CC[C@]43C)[C@@H]12	-29.5% (active)	-42% (active)	-43.8% (active)	-91.2% (active)	-93.7% (active)	-87.5% (active)	-94.1% (active)	-81.9% (active)	-58.3% (active)	-53.6% (active)	-42.9% (active)	74.3%	-84.5% (active)	-79.7% (active)	-62.8% (active)	-62.1% (active)	-63.3% (active)	-77.5% (active)
